The full data set covers some 8,800 targets. This sample favours those with a hit. About 0.5% of all pairs of compound and target were hits. Unmarked numbers belong to inactive results.
What was measured:
Assay in all cases: log2 fold change, soluble protein after heating vs DMSO (PISA); higher = thermal stabilisation; K562 lysate, 10 uM; active = over 0.2 and 3.5 SD of the protein, either way, in both replicates (recomputed)
ibrutinib = compound: C=CC(=O)N1CCC[C@@H](n2nc(-c3ccc(Oc4ccccc4)cc3)c3c(N)ncnc32)C1 [ibrutinib]
Summary of the method: (§1)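 Pellets of K562 cells were dounce-homogenised in PBS pH 7.4 with 1 mM MgCl2, and the crude extract was held at 1 mg/mL protein for a 30 min treatment with 10 μM compound. Aliquots were heated for 3 min over 48°C-58°C and pooled before NP-40 was added to 0.5% at 4°C. The supernatant from 21,000xg for 90 min was quantified by TMTpro 16plex LC-MS/MS with channel sums equalised. Values are reported from duplicates as log-two fold change in thermal stability relative to solvent controls.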

[1] = compound: CC(=O)c1cnc2ccc(-c3cc(Cl)c(O)c(Cl)c3)nc2c1N[C@H]1CC[C@H](CN(C)C)CC1
Summary of the method: as §1

ralimetinib = compound: CC(C)(C)Cn1c(N)nc2ccc(-c3[nH]c(C(C)(C)C)nc3-c3ccc(F)cc3)nc21 [ralimetinib]
Summary of the method: as §1

[2] = compound: CC(C)(O)CC(=O)NCCn1ccc2ncnc(Nc3ccc(Oc4cccc(C(F)(F)F)c4)c(Cl)c3)c21
Summary of the method: as §1

[3] = compound: CC(C)C1=C2N=C(C=C(N2N=C1)NCC3=CC=CC=C3)NCCCCCCN
Summary of the method: as §1

[4] = compound: CC1=C(C(CC(=O)N1)C2=CC=C(C=C2)C(F)(F)F)C(=O)NC3=C(C=C4C(=C3)C=NN4)F
Summary of the method: as §1

[5] = compound: CC1=C(C2=C(C=C1)C(=O)C3=CC=CC=C3N2CCCN)C
Summary of the method: as §1

[6] = compound: CC1=C(C=C(C=C1)NC(=O)C2=CC(=CC=C2)C(C)(C)C#N)NC3=CC4=C(C=C3)N=CN(C4=O)C
Summary of the method: as §1

[7] = compound: CC1=C(C=C(C=C1)NC(=O)C2=CC(=CC=C2)N(C)C)NC(=O)C3=CC=C(C=C3)O
Summary of the method: as §1

[8] = compound: CC1=CC=C(C=C1)SC2=C3C=C(SC3=CN=C2)C(=O)N
Summary of the method: as §1

vemurafenib = compound: CCCS(=O)(=O)Nc1ccc(F)c(C(=O)c2c[nH]c3ncc(-c4ccc(Cl)cc4)cc23)c1F [vemurafenib]
Summary of the method: as §1

[9] = compound: CCCS(=O)(=O)Nc1ccc(F)c(C(=O)c2c[nH]c3ncc(Cl)cc23)c1F
Summary of the method: as §1

barasertib = compound: CCN(CCCOc1ccc2c(Nc3cc(CC(=O)Nc4cccc(F)c4)[nH]n3)ncnc2c1)CCOP(=O)(O)O [barasertib]
Summary of the method: as §1

[10] = compound: CC[C@@H]1C(=O)N(C)c2cnc(Nc3ccc(C(=O)NC4CCN(C)CC4)cc3OC)nc2N1C1CCCC1
Summary of the method: as §1

volasertib = compound: CC[C@@H]1C(=O)N(C)c2cnc(Nc3ccc(C(=O)N[C@H]4CC[C@H](N5CCN(CC6CC6)CC5)CC4)cc3OC)nc2N1C(C)C [volasertib]
Summary of the method: as §1

[11] = compound: CCn1c(C(=O)N(C2CC2)C2CC2)cc2c3c(ncn3C)c(Nc3cc(C)n(C)n3)nc21
Summary of the method: as §1

[12] = compound: CCn1cc(-c2ccnc3[nH]c(-c4cccc(CN(C)C)c4)cc23)c(-c2ccc(NC(=O)N(C)C)cc2)n1
Summary of the method: as §1

[13] = compound: CN1CCC(CNc2ccc3ncc(-c4cccc(OC(F)(F)F)c4)n3n2)CC1
Summary of the method: as §1

saracatinib = compound: CN1CCN(CCOc2cc(OC3CCOCC3)c3c(Nc4c(Cl)ccc5c4OCO5)ncnc3c2)CC1 [saracatinib]
Summary of the method: as §1

sotrastaurin = compound: CN1CCN(c2nc(C3=C(c4c[nH]c5ccccc45)C(=O)NC3=O)c3ccccc3n2)CC1 [sotrastaurin]
Summary of the method: as §1

Chain of UniProt Q8N6R0 (Q8N6R0 whole entry, looked up): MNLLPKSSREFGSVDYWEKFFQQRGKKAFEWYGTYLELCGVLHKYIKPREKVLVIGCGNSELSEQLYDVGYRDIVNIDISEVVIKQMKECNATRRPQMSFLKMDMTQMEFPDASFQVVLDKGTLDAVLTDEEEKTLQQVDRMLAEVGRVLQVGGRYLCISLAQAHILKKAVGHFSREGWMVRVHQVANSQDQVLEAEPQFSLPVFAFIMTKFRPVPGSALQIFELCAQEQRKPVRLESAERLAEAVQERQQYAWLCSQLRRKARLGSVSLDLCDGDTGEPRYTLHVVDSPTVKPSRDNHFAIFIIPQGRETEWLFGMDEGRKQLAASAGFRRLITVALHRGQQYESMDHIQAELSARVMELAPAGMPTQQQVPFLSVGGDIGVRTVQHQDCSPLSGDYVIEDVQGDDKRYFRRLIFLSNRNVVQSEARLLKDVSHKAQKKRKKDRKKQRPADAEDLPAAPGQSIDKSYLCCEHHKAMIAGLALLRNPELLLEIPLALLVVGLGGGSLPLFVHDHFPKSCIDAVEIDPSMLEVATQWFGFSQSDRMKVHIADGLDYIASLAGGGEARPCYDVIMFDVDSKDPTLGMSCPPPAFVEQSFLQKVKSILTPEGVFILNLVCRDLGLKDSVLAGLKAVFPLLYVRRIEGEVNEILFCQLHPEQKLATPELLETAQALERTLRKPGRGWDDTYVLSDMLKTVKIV
Chain of UniProt Q15717 (Q15717 whole entry, looked up): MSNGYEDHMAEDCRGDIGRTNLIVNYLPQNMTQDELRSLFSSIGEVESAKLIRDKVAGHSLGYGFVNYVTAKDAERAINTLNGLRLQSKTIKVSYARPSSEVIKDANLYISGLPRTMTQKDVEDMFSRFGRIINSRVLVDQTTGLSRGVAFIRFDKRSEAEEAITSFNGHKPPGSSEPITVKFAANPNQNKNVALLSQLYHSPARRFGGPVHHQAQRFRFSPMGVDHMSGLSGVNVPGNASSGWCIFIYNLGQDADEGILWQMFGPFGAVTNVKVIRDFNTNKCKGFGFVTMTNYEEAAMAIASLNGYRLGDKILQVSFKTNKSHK
Chain of UniProt Q96EK7 (Q96EK7 whole entry, looked up): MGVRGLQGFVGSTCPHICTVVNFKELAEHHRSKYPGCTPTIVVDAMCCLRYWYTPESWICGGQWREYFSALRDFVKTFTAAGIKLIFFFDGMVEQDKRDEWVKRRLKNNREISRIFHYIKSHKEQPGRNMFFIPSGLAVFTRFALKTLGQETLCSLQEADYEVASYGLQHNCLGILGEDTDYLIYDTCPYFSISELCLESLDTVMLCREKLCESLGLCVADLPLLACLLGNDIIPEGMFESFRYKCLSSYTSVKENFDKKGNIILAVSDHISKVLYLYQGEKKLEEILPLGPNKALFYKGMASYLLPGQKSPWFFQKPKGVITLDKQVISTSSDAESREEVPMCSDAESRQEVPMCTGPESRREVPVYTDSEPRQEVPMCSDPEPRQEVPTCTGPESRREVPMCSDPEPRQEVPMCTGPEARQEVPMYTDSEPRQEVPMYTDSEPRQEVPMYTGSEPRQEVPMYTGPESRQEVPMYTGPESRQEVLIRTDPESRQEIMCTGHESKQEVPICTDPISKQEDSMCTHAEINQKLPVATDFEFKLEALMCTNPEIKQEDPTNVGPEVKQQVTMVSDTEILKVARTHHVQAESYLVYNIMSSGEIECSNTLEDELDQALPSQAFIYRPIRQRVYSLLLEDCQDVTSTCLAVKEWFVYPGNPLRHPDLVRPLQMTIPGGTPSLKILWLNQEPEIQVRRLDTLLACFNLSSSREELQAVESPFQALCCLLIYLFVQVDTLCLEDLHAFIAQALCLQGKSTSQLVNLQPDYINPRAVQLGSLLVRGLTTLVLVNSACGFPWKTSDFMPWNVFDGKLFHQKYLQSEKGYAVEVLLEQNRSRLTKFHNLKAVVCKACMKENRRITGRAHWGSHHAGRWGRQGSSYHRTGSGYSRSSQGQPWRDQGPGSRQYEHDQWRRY
Chain of UniProt Q9Y5Q0 (Q9Y5Q0 whole entry, looked up): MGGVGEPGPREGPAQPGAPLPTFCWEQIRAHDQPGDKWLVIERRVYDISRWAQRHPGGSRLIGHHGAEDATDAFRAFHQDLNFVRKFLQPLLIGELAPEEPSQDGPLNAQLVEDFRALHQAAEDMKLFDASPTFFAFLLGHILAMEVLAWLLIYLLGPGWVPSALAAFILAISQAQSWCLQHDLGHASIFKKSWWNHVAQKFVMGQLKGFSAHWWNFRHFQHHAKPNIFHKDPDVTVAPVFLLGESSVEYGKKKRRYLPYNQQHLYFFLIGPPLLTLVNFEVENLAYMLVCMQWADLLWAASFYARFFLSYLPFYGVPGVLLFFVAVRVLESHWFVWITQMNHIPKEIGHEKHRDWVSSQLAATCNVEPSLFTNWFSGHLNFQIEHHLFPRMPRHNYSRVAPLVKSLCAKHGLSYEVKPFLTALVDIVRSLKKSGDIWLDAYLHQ
Chain of UniProt P62942 (P62942 whole entry, looked up): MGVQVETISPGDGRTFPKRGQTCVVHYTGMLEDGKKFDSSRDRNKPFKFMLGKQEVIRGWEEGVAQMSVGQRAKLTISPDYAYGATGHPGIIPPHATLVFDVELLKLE
Chain of UniProt P51116 (P51116 whole entry, looked up): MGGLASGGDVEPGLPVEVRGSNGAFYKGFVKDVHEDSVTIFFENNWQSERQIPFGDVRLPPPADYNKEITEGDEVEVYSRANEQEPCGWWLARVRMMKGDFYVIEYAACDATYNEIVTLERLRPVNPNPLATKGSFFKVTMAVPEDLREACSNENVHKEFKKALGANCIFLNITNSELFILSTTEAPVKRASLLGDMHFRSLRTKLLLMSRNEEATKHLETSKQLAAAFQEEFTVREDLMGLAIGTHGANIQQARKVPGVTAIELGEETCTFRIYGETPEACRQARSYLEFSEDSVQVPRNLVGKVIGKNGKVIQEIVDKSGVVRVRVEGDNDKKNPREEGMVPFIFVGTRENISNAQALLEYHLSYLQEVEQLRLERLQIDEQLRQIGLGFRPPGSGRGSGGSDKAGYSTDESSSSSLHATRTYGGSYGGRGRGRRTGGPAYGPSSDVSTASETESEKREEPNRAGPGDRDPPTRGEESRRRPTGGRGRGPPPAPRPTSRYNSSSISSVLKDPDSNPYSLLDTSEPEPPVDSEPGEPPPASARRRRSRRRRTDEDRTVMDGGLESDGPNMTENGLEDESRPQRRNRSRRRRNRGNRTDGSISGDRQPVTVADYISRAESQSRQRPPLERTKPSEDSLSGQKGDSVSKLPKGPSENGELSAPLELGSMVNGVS
Chain of UniProt Q9NSD9 (Q9NSD9 whole entry, looked up): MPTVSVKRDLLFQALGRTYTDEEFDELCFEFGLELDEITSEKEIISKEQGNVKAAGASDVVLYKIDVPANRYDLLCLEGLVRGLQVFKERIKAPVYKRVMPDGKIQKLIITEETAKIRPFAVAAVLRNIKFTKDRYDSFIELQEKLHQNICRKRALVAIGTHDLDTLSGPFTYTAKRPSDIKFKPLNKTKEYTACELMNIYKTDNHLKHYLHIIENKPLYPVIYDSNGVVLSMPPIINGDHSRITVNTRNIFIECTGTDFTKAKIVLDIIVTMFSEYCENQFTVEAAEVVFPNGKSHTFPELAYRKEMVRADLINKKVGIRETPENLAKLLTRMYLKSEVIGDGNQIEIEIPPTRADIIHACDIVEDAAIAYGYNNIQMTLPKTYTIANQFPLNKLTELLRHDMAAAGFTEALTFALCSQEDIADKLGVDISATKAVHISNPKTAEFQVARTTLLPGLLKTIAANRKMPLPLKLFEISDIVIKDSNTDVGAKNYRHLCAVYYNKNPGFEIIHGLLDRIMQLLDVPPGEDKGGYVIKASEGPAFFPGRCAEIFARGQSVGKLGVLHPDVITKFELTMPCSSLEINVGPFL
Chain of UniProt Q86YP4 (Q86YP4 whole entry, looked up): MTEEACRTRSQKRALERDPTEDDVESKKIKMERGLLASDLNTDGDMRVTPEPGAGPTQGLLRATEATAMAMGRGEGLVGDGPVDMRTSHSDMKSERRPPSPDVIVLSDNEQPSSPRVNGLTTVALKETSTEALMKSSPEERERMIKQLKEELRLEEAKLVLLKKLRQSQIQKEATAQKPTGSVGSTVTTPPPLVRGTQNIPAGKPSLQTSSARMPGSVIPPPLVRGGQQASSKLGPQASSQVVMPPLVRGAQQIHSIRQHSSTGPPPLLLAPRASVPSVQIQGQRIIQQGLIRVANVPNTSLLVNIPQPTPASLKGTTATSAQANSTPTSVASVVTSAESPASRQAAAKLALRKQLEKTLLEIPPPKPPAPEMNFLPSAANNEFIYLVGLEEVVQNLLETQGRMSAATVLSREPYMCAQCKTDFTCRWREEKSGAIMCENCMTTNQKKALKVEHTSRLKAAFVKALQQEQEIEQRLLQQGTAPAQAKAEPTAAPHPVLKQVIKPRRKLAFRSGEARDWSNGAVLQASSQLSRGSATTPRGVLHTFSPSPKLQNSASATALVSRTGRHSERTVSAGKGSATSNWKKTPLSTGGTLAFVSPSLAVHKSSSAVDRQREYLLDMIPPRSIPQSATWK
Chain of UniProt P41567 (P41567 whole entry, looked up): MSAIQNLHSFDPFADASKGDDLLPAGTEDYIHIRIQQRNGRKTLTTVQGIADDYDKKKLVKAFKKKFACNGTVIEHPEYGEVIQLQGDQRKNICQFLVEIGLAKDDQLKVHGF
Chain of UniProt Q13347 (Q13347 whole entry, looked up): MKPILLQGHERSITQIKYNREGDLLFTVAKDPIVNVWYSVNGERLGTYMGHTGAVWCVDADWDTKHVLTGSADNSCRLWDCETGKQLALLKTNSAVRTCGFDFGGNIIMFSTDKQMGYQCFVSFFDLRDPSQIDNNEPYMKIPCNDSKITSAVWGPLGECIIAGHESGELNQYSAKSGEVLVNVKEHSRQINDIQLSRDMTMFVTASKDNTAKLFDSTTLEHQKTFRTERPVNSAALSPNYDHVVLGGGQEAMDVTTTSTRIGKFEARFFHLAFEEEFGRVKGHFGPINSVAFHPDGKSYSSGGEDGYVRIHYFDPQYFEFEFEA
Chain of UniProt O43768 (O43768 whole entry, looked up): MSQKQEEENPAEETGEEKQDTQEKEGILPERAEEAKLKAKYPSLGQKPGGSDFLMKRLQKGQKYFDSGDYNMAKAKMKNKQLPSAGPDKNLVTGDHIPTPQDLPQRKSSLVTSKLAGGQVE

Target | log2 fold change (ibrutinib) | log2 fold change [1] | log2 fold change (ralimetinib) | log2 fold change [2] | log2 fold change [3] | log2 fold change [4] | log2 fold change [5] | log2 fold change [6] | log2 fold change [7] | log2 fold change [8] | log2 fold change (vemurafenib) | log2 fold change [9] | log2 fold change (barasertib) | log2 fold change [10] | log2 fold change (volasertib) | log2 fold change [11] | log2 fold change [12] | log2 fold change [13] | log2 fold change (saracatinib) | log2 fold change (sotrastaurin)
FARSB (UniProt Q9NSD9) | 0.021 | -0.013 | -0.006 | 0.016 | 0.004 | -0.023 | 0.007 | 0.033 | 0.008 | 0.03 | -0.009 | 0.006 | 0.018 | 0.003 | -0.024 | 0.016 | 0 | -0.018 | 0.022 | 0.095
EIF3I (UniProt Q13347) | 0.018 | -0.019 | 0.035 | 0.046 | 0.032 | 0.003 | 0.013 | 0.009 | 0.056 | 0.022 | 0.017 | 0.025 | 0.017 | -0.113 | -0.078 | 0.011 | -0.034 | -0.03 | -0.008 | 0.027
FTSJ1 (UniProt Q9UET6) | 0.004 | -0.006 | -0.03 | 0.094 | -0.054 | 0.011 | 0.069 | -0.024 | 0.062 | 0.03 | -0.036 | -0.006 | -0.043 | -0.04 | -0.056 | -0.003 | 0.067 | 0.027 | -0.018 | 0.089
FAM120B (UniProt Q96EK7) | 0.023 | -0.003 | 0.035 | -0.013 | 0.031 | -0.028 | 0.002 | 0.008 | 0.041 | 0.012 | 0.001 | 0.045 | -0.009 | 0.01 | -0.029 | 0.033 | -0.011 | -0.085 | 0.005 | 0.008
ERLIN1 (UniProt O75477) | 0.005 | 0.034 | -0.011 | 0.038 | -0.007 | 0.044 | 0.005 | -0.052 | -0.008 | 0.012 | 0.01 | 0.013 | 0.008 | -0.037 | -0.029 | 0.033 | 1.01 | -0.059 | 0.041 | -0.023
FKBP1A (UniProt P62942) | 0.083 | -0.103 | 0.188 | -0.054 | 0.049 | -0.022 | -0.013 | 0.084 | 0.018 | 0.187 | -0.138 | -0.028 | 0.092 | 0.107 | 0.163 | -0.036 | -0.854 (active) | 0.146 | 0.052 | -0.017
ELF2 (UniProt Q15723) | 0.07 | 0.116 | 0.013 | -0.038 | 0.006 | -0.017 | -0.066 | 0.035 | 0.022 | -0.028 | -0.022 | -0.056 | -0.123 | 0.005 | 0.042 | 0.031 | 0.086 | -0.078 | -0.023 | -0.004
EEF1AKNMT (UniProt Q8N6R0) | -0.016 | 0.017 | 0.096 | 0.023 | 0.017 | -0.003 | -0.024 | 0.002 | -0.021 | 0.002 | -0.007 | 0.041 | 0.008 | -0.08 | -0.026 | 0.053 | -0.026 | -0.031 | -0.017 | 0.008
FADS3 (UniProt Q9Y5Q0) | 0.11 | -0.02 | -0.123 | 0.075 | -0.051 | 0.074 | -0.49 | 0.015 | 0.017 | -0.017 | 0.066 | 0.149 | 0 | 0.119 | -0.103 | 0.023 | -0.957 (active) | 0.343 | 0.152 | -0.057
FXR2 (UniProt P51116) | 0.027 | -0.008 | 0.028 | 0.004 | 0.026 | 0.024 | 0.004 | -0.005 | -0.018 | 0.011 | 0 | 0.041 | -0.003 | -0.021 | -0.028 | 0.028 | 0.007 | -0.076 | 0.034 | -0.009
EPB41 (UniProt P11171) | 0.01 | 0.026 | 0.009 | 0.012 | -0.003 | -0.001 | 0.018 | -0.023 | 0.01 | 0.044 | -0.051 | 0.005 | -0.009 | -0.033 | -0.02 | 0.022 | 0.026 | -0.135 | 0.014 | 0.026
ELAVL1 isoform 2 (UniProt Q15717) | 0.042 | -0.034 | -0.016 | 0.039 | -0.009 | -0.02 | -0.026 | -0.042 | 0.028 | 0.007 | 0.035 | 0.024 | -0.013 | -0.03 | -0.029 | 0.035 | 0.013 | -0.083 | -0.001 | 0.024
EIF1 (UniProt P41567) | 0.026 | 0.015 | -0.016 | 0.011 | 0 | -0.114 | 0.059 | 0.045 | -0.043 | -0.037 | 0.013 | -0.014 | -0.053 | 0.053 | 0.023 | -0.05 | 0.009 | 0.084 | -0.02 | -0.042
GATAD2A isoform 3 (UniProt Q86YP4) | 0.017 | 0.008 | 0.023 | 0.01 | 0.012 | -0.004 | 0.005 | 0.01 | 0.016 | -0.005 | -0.014 | 0.019 | 0.008 | 0.012 | -0.014 | -0.004 | -0.058 | 0.022 | 0.022 | -0.002
ENSA isoform 3 (UniProt O43768) | 0.042 | 0.015 | -0.019 | 0.02 | -0.013 | -0.016 | 0.039 | -0.042 | -0.057 | -0.01 | -0.034 | -0.016 | -0.052 | 0.049 | 0.025 | 0.033 | 0.212 | -0.058 | -0.021 | -0.007
GAPVD1 isoform 6 (UniProt Q14C86) | 0.005 | 0.003 | 0.031 | -0.004 | -0.018 | 0.028 | 0.008 | 0.003 | 0.011 | 0.018 | 0.011 | 0.006 | 0.01 | -0.077 | -0.036 | 0.027 | 0.046 | -0.083 | 0.014 | 0.012

Source: the supplement of paper PMC10849652
